Records with an inconclusive call do not appear. Where a call stands in place of a potency, no number is given. A number with no mark means an inactive call. The source made the active and inactive calls. Calls follow the shape of the dose curve; as a rule, active = well fitted cell-killing curve with a large enough effect; inconclusive = small, poorly fitted or top-dose-only effect, or effect the other way; inactive = no such curve, though single readings can be large or run the other way.
Potency is read from the fitted curve at half-maximal effect.

The assay is described as follows: Viability qHTS for spleen associated tyrosine kinase inhibitor (SYKi) naive MV4-11 cells (AID 1963823). Also: nearly all actives have a fitted effect of over 40% in size. Conditions: MV4-11 AML viability, CellTiter-Glo luminescence, 72 h; series mostly up to 45 µM. Summed up: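 In this viability screen, compounds acted on SYK inhibitor naive MV4-11 cells for three days (72 hr, 37 C). Remaining viable cells were measured by CellTiter-Glo luminescence following a 10 min room-temperature development.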
(qHTS replaces the single test concentration by a dilution series.)
Take `CC1CC=C2C1CC1(O)C(=O)CC2(C)C1(C)CO` (stereo not drawn): the Potency entry is “inactive”.
Consider `C/C(=C\CCC(C)CCO)C(=O)O[C@@H]1[C@@H](O)[C@H](OC2OC=C(C(=O)O)C3CCC(C)(O)C23)O[C@H](CO)[C@H]1O` (stereo partly drawn), for which the Potency entry is “inactive”.
The same measure, in the same setting: the figure for `COc1ccc(N(C(=O)Nc2c(C)cccc2C)c2cc(Nc3ccc(N4CCN(C)CC4)cc3)ncn2)c(OC)c1` is 2.31 µM (active); for `C=C1[C@@H]2CC[C@@H]3[C@@](CCC4C(C(=O)O)(C(=O)O)C[C@@H](O[C@@H]5O[C@H](CO)[C@@H](O)[C@H](O)[C@H]5OC(=O)CC(C)C)C[C@]43C)(C2)[C@H]1O` (stereo partly drawn) it is “inactive”; for `CC1(C)CC2C(O)C3=C(CC(C)(O)C2C1)C(=O)OC3` (stereo not drawn) it is “inactive”.
For the molecule `CC(=O)C1CCC(=O)N1Cc1ccccc1` (stereo not drawn), the Potency result was “inactive”.
The same measure, in the same setting: the figure for `CC(C)c1nc(N(C)S(C)(=O)=O)nc(-c2ccc(F)cc2)c1/C=C/[C@@H](O)C[C@@H](O)CC(=O)O` is 8.2 µM (active); for `CN(CCOc1ccc(C[C@H](Nc2ccccc2C(=O)c2ccccc2)C(=O)O)cc1)c1ccccn1` it is “inactive”; for `COC(=O)C1=CO[C@@H](O[C@@H]2O[C@H](CO)[C@@H](O)[C@H](O)[C@H]2O)[C@H]2[C@@H]1[C@H](O)C[C@]2(C)O` it is “inactive”.
On the same count and under the same terms, the value for `CC1CC(O)CC(C)(C)C1(O)CCO` (stereo not drawn) was “inactive”; that for `Cc1c(C(=O)Nc2ccc(N3CCC(N4CCOCC4)CC3)c(C#N)c2)cnn1-c1ccc(Cl)cc1` was 0.116 µM (active); that for `CC1=C2C3OC(=O)C(C)C3(O)CCC2(C)CCC1=O` (stereo not drawn) was “inactive”.
The same measure, in the same setting: the entry for `CC(C)(O)C1=CCC23COC(C2)C(O)(C(=O)O)CCC13` (stereo not drawn) is “inactive”.
With `CC(c1ncncc1F)C(O)(Cn1cncn1)c1ccc(F)cc1F` (stereo not drawn), the Potency result is “inactive”.
Take `C=CC1(C)CC(O)C2(CCC3C(C)(C(=O)O)CCCC3(C)C2=O)C1` (stereo not drawn): the Potency result was “inactive”.
Still for that read-out and setting: the value for `C#CC(=O)N(c1ccc(OC)cc1OC)C(C(=O)NCC(=O)OCC)c1cccs1` (stereo not drawn) was 0.116 µM (active).
Same read-out and setting: the entry for `CCC(C)C(C(=O)O)N1Cc2c(OCC=C(C)C)c(C)c(OC)c(C(=O)O)c2C1=O` (stereo not drawn) is “inactive”.
The same measure, in the same setting: the entry for `CC1C/C=C/C=C\CCCCC(O)C/C=C/C(=O)O1` (stereo not drawn) is “inactive”; for `CCc1cc(CC[C@]2(C3CCCC3)CC(O)=C(Cc3nc4nc(C)cc(C)n4n3)C(=O)O2)cc(CC)n1` it is 10.3 µM (active); for `COc1cc2c(cc1O)C1(Cc3ccc4c(c3C1=O)OCO4)N(C)CC2` (stereo not drawn) it is “inactive”.
As for `COc1cnc(-n2cnc(C)n2)c2[nH]cc(C(=O)C(=O)N3CCN(C(=O)c4ccccc4)CC3)c12`, the Potency entry was “inactive”.
`CC1CCC2C(C)(C)C(O)CCC2(C)C12Cc1c(O)cc3c(c1O2)CN=C3N` (stereo not drawn): the Potency entry was “inactive”.
The same measure, in the same setting: the value for `C=C1CCC(OC(C)=O)C2(C)CC3OC(=O)C(C)=C3CC12` (stereo not drawn) was “inactive”.
The same measure, in the same setting: the value for `C=C1CC[C@H](O)CC1=C/C=C1\CCC[C@]2(C)[C@@H]([C@H](C)/C=C/[C@H](C)C(C)C)CC[C@@H]12` was 8.2 µM (active).
Regarding `O=C1NC(Cc2c[nH]c3ccccc23)C(=O)NC1Cc1cnc[nH]1` (stereo not drawn), the Potency entry was “inactive”.
As to `c1ccc2c(Nc3nnc(-c4ccncc4)s3)cccc2c1`, the Potency entry is “inactive”.
With `CCOc1ccc(-c2ccc(Cn3c(CC(C)(C)C(=O)O)c(SC(C)(C)C)c4cc(OCc5ccc(C)cn5)ccc43)cc2)cn1`, the Potency result was “inactive”.
On the same count and under the same terms, the value for `COc1cccc2cc3c(c(O[C@@H]4O[C@H](CO[C@@H]5O[C@H](CO)[C@@H](O)[C@H](O)[C@H]5O)[C@@H](O)[C@H](O)[C@H]4O)c12)C(C)OC3=O` (stereo partly drawn) was “inactive”; that for `COC(=O)C[C@H]1[C@]2(C)C3=C(C)[C@H](c4ccoc4)C[C@H]3O[C@@H]2[C@H](O)C2[C@](C)(C(=O)OC)C=CC(=O)[C@@]21C` (stereo partly drawn) was “inactive”.
Same read-out and setting: the value for `O=C(O)c1cc2cccc([N+](=O)[O-])c2[nH]1` was “inactive”; that for `Cc1ccc(-c2c(-c3nn(C)c4ncnc(N5CCC(N6CCCCC6)C5)c34)cnn2C)cc1` (stereo not drawn) was 16.4 µM (active).
Take `C[C@@H]1O[C@@H](O[C@H]2[C@H](O[C@H]3CC[C@@]4(C)C(CC[C@]5(C)C4CC=C4[C@@H]6CC(C)(C)CC[C@]6(C(=O)O[C@@H]6OC[C@H](O)[C@H](O)[C@H]6O[C@@H]6O[C@@H](C)[C@H](O[C@@H]7O[C@H](CO)[C@@H](O)[C@H](O)[C@H]7O)[C@H](O)[C@H]6O)[C@H](O)C[C@]45C)C3(C)C)O[C@H](CO)[C@@H](O[C@@H]3OC[C@@H](O)[C@H](O)[C@H]3O)[C@@H]2O)[C@H](O)[C@H](O)[C@H]1O` (stereo partly drawn): the viability (% of control) is 79.8% [at 9.25 µM].
As for `CC(=O)Nc1c(I)cc(I)c(C(=O)O)c1I`, the Potency result is “inactive”.

For the origin of these results see PubChem BioAssay (NCATS).
